Test results published in PubChem BioAssay AID2517 (National Center for Advancing Translational Sciences (NCATS), 2010).
“And” between values parts separate entries of the source, which are not always exact repeats. Identical values can stand only once. The whole screen tested about 350,000 compounds, of which about 1,200 (0.34%) were called active. Roughly 3% stayed inconclusive and do not appear here. The call rests on the fitted dose curve; in most records, active means well fitted inhibition curve with a large enough effect; inconclusive means small, poorly fitted or top-dose-only effect; inactive means no such curve, though single readings can be large or run the other way. For the sample, actives were picked, then their nearest neighbours and some compounds at random. Some structures have more than one record in an assay (separate samples or runs), and their calls can disagree.

target: DNA repair nuclease/redox regulator APEX1 (Homo sapiens) (UniProt P27695); experiment: qHTS Assay for Inhibitors of the Human Apurinic/apyrimidinic Endonuclease 1 (APE1); conditions: recombinant APE1, TAMRA/BHQ-2 abasic DNA cleavage fluorescence; activity change, negative = inhibition: at 65.8 µM (top of the series); further: nearly all actives have a fitted effect of over 55% in size;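 on activity change, negative = inhibition: plate controls were vehicle for no effect and reference inhibitor for full effect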
Description: The apurinic/apyrimidinic endonuclease APE1 is the primary mammalian enzyme responsible for the removal of abasic (or AP) sites in DNA and functions centrally in the base excision DNA repair (BER) pathway. […] Thus, targeting APE1 could improve the efficacy of current treatment paradigms by promoting selective sensitization or protection of diseased and normal cells, respectively.
Inhibition of APE1 activity was screened by utilizing double-stranded short substrate containing tetrahydrofuran (THF) abasic site labeled with rhodamine-type fluorophore (TAMRA) at the 5'-end and with non-fluorescent Black Hole Quencher-2 (BHQ-2) at the opposing 3'-end. An increase in the fluorescence intensity due to incision of the abasic site by APE1 was used to measure the enzyme activity.
NIH Chemical Genomics Center [NCGC]
NIH Molecular Libraries Probe Centers Network [MLPCN]
Assay Provider: David M. Wilson, III, National Institute on Aging, NIH
Three uL of enzyme solution (0.75 nM APE1 final concentration) was dispensed to 1536-well Greiner black solid bottom plates. […] The plates were incubated for 15 min at room temperature, and then 1 uL of substrate solution (50 nM final concentration of TAMRA/BHQ-2) was added to start the reaction. The plates were immediately transferred into ViewLux High-throughput CCD imager (Perkin-Elmer) in order to measure the reaction progress in kinetic mode (three reads every 60 seconds) using 525 nm excitation and 598 nm emission fluorescence protocol. The fluorescence intensity difference between the third and the first time points was used to compute reaction progress. Results were normalized to buffer only columns and NSC13755 positive controls and negative control DMSO treated wells.
Potency means the concentration at half of the fitted maximal effect.

DNA repair nuclease/redox regulator APEX1 (Homo sapiens), sequence (P27695 whole entry, looked up): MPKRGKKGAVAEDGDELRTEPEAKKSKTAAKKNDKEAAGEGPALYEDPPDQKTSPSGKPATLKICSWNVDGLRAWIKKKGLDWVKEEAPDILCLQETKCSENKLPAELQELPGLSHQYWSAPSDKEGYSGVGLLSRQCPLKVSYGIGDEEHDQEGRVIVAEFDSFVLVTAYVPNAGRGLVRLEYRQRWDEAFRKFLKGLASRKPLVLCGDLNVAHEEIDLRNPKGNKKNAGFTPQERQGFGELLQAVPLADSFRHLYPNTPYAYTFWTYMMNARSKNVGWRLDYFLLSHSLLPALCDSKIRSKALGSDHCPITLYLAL

Row | SMILES | Potency | activity change, negative = inhibition
1 | CC/C=C/C/C=C/C/C=C/CCCCCCCC(=O)OCC |  | -3.48% (inactive)
2 | O=C(c1cccc(F)c1)N1CCC2(CCCN(Cc3ccncc3)C2)CC1 |  | -0.987% (inactive)
3 | CC(C)(C)OC(=O)C[C@@H]1C/C=C\C[C@@H](CC(=O)NCCO)C(=O)N[C@H](Cc2c[nH]c3ccccc23)COC1=O | 15 µM (active) | 
4 | O=C(c1cc(-c2ccco2)nc2ccccc12)N(Cc1nnc(-c2ccc(Cl)cc2)o1)C1CC1 |  | -25.3% (inactive)
5 | CCCCc1nn(-c2ccccc2C(F)(F)F)c(=O)n1Cc1ccc(-c2ccccc2S(=O)(=O)NC(=O)c2sccc2C)cc1 |  | -6.08% (inactive)
6 | Cc1ccc(C(=O)Nc2ccc3c(c2)OCO3)cc1S(=O)(=O)N1CCCCC1 |  | -8.39% (inactive)
7 | O=C(CCC1CCCN(C(=O)Cc2ccc(F)cc2)C1)N1CCN(c2ccccn2)CC1 (stereo not drawn) |  | 2.95% (inactive)
8 | O=C(O)c1ccc(/C=C2/SC(=S)N(c3cccc(C(F)(F)F)c3)C2=O)cc1 |  | 20.2% (inactive)
9 | CN(C(=O)COC(=O)Cc1ccccc1[N+](=O)[O-])C1CCS(=O)(=O)C1 (stereo not drawn) |  | 8.91% (inactive)
10 | Cc1ccc(-c2nn(CC(C)(C)C)c3ncnc(N)c23)cc1 |  | -2.29% (inactive)
11 | O=C(CCc1n[nH]c(=O)[nH]c1=O)N/N=C/c1ccc(Br)o1 |  | -7.77% (inactive)
12 | CCCCC/C=C\C/C=C\CCCCCCCCCC(N)=O |  | 3.71% (inactive)
13 | O=C(CSc1nnc(-c2cccc([S+](=O)([O-])N3CCCC3)c2)n1-c1ccccc1)Nc1cccc(C(F)(F)F)c1 |  | 6.08% (inactive)
14 | Oc1ccc(O)c2c(O)cccc12 | 1.78 µM (active) | 
15 | CCC[C@@H]1C[C@@]1(CCC)C(NC(=O)c1ccc(-c2ccccc2)cc1)c1cccc(Cl)c1 (stereo partly drawn) |  | -0.889% (inactive)
16 | Cc1ccc(-c2nc(SCC(=O)Nc3ccccc3OC(F)F)c3c(C)c(C(=O)O)sc3n2)cc1 | 39.8 µM (active) | 
17 | CC(Oc1ccccc1)C(=O)N[C@@H]1C(=O)N2[C@@H]1SC(C)(C)[C@@H]2C(=O)O (stereo partly drawn) |  | -2.93% [at 21 µM] (inactive)
18 | CC/C=C\C/C=C\C/C=C\C/C=C\C/C=C\C/C=C\CCC(=O)NCCc1ccc(O)c(O)c1 | inactive | 
19 | C[C@@H]1O[C@@H](OC[C@H]2O[C@@H](Oc3cc(O)c4c(c3)O[C@H](c3ccc(O)c(O)c3)CC4=O)[C@H](O)[C@@H](O)[C@@H]2O)[C@H](O)[C@H](O)[C@H]1O |  | -10.7% (inactive)
20 | O=C1N/C(=C/c2cccn2-c2ccccc2)C(=O)N1c1cccc(Cl)c1 |  | 6.35% (inactive)
21 | N#Cc1cccc(-c2ccc3ncnc(NCc4cccs4)c3c2)c1 |  | 0.81% (inactive)
22 | CC[C@H](C)[C@H](NC(=O)[C@H](CCCNC(=N)N)NC(=O)[C@H](CCCNC(=N)N)NC(=O)[C@H](CC(C)C)NC(=O)[C@H](Cc1ccccc1)NC(=O)CNC(=O)CNC(=O)[C@@H](N)Cc1ccc(O)cc1)C(=O)N[C@@H](CCCNC(=N)N)C(=O)N1CCC[C@H]1C(=O)N[C@@H](CCCCN)C(=O)N[C@@H](CC(C)C)C(=O)N[C@@H](CCCCN)C(=O)N[C@@H](Cc1c[nH]c2ccccc12)C(=O)N[C@@H](CC(=O)O)C(=O)N[C@@H](CC(N)=O)C(=O)N[C@@H](CCC(N)=O)C(=O)O |  | -1.98% (inactive)
23 | O=C(CCNC(=O)c1ccccc1)NN=Cc1ccc(Br)o1 | 15 µM (active) | 
24 | COC(=O)C/C=C/[C@@H](C)[C@H](NC(=O)OCC(Cl)(Cl)Cl)c1ccccc1 |  | 3.41% (inactive)
25 | COC(=O)C1=C(C)N(Cc2ccccc2)C2=C3C(=O)N(c4ccccc4)C(=O)C3[C@@](O)(C(=O)OC)C(=O)N2C1c1ccccc1 (stereo partly drawn) |  | -8.1% [at 12.4 µM] (inactive) and -10.6% [at 12.4 µM] (inactive)
26 | COc1cccc(Cn2c(=O)cnc3cncnc32)c1 | inactive | 

Row | SMILES | Potency | activity change, negative = inhibition
27 | CCCN1[C@H](C(=O)OC)C[C@@]2(O)[C@@H](O)[C@@H](O)[C@@H](O)C[C@@H]12 |  | 14.8% (inactive)
28 | COc1c(O)c2c(=O)cc(OC)c3c4c(OC)cc(=O)c5c(O)c(OC)c6c(c(c1C[C@@](C)(O)[C@H]6C(C)=O)c23)c54 |  | -10.2% (inactive)
29 | C#CCOCCOCCOCCNc1nc(N2CCN(C(=O)C(Cc3ccc(O)cc3)n3cc(C(N)CC(C)C)nn3)CC2)nc(N2CCN(C(=O)C(Cc3ccc(O)cc3)n3cc(C(N)C(C)CC)nn3)CC2)n1 (stereo not drawn) | 31.6 µM (active) | 
30 | Cc1ccccc1OCCC(=O)OCC(=O)NC(C)c1ccccc1 (stereo not drawn) |  | 0.618% (inactive)
31 | O=C(CSc1nnc(-c2ccco2)n1-c1ccccc1)NCCc1ccccc1 |  | -4.34% (inactive)
32 | CC(C)(C)OC(=O)C[C@@H]1C/C=C\C[C@@H](CC(=O)N(CCO)Cc2ccccc2)C(=O)N[C@H](Cc2ccccc2)COC1=O |  | -32.1% (inactive)
33 | CCOc1cc(/C=N/NC(=O)CN2CCCCC2)ccc1O |  | 32% (inactive)
34 | O=c1c(-c2cc(F)cc(F)c2)nc2cnc(Oc3ccccc3)nc2n1C[C@H]1CCCO1 |  | 3.92% (inactive)
35 | Cc1ccc(-c2nn(-c3ccccc3)cc2/C=C2\SC(=S)N(CCCCCC(=O)O)C2=O)o1 |  | -84.3% (inactive)
36 | Clc1ccc(CSc2nnc3c(n2)[nH]c2ccccc23)cc1 |  | -0.131% (inactive)
37 | Cc1cc(C)cc(C(=O)NC2C(=O)N3C(C(=O)O)=C(CSc4nnc(C)s4)CSC23)c1 (stereo not drawn) | inactive | 
38 | CC(=O)OCC(=O)C1CCC2C3CCC4=CC(=O)CC[C@@]4(C)C3CC[C@]12C (stereo partly drawn) |  | 1.89% (inactive)
39 | Cc1cc(C)c2c(=O)[nH]c(SCC(=O)Nc3ccc(Br)cc3)nc2n1 |  | 5.12% (inactive)
40 | Cc1nccn1CC(=O)N/N=C/c1ccc(O)c(O)c1 | 25.1 µM (active) | 
41 | CC1(OC(=O)c2ccc(Cl)nc2)C(=O)Cc2cc(-c3ccsc3)ncc2C1=O (stereo not drawn) |  | -0.549% [at 12.4 µM] (inactive)
42 | CSc1nnc(SCc2nc3sc(C(=O)O)c(C)c3c(=O)[nH]2)s1 | 25.1 µM (active) | 
43 | Nc1ncn(C2OC(CO)C(O)C2O)c(=O)n1 (stereo not drawn) |  | -0.222% (inactive)
44 | O=C(c1ccco1)N1CCC[C@@]2(CCN(c3ccccc3)C2)C1 |  | 2.31% (inactive)
45 | C=C1C([C@@]2(C)C(OC(C)=O)CC(=O)O[C@@](C)(COC(C)=O)C2CC(=O)OC)C(OC=O)C(OC(=O)C(O)C(C)CC)[C@]2(C)C(c3ccoc3)CC(=O)C12O (stereo partly drawn) |  | -3.23% (inactive)
46 | COc1ccc(-c2nn(-c3ccccc3)cc2/C=C2/SC(=S)N(CCCC(=O)O)C2=O)c(C)c1 | 29.9 µM (active) | 
47 | C=Cc1ccc(C(=O)N2CCCC(CCC(=O)N3CCN(c4ccccn4)CC3)C2)cc1 (stereo not drawn) | 0.67 µM (active) | 
48 | COc1ccccc1NC(=O)CSc1nc2sc3c(c2c(=O)n1-c1ccccc1)CCN(C)C3 |  | 34.8% (inactive)
49 | COc1cccc(/C=C2/SC(=S)N(CC(=O)NC3C=CS(=O)(=O)C3)C2=O)c1 (stereo not drawn) |  | 37.3% (inactive)
50 | C#CCOCCOCCOCCNc1nc(N2CCN(C(=O)[C@H](CCCCN)n3cc([C@@H](N)C(C)CC)nn3)CC2)nc(N2CCN(C(=O)[C@H](Cc3ccc(O)cc3)n3cc([C@@H](N)C(C)CC)nn3)CC2)n1 (stereo partly drawn) |  | 24.6% (inactive)
51 | c1ccc2cc(C3=NCCN3)ccc2c1 |  | -6.2% (inactive)
52 | CCCCC[C@H](O)/C=C/[C@@H]1[C@@H](CC(=O)CCC(=O)O)[C@@H](O)C[C@H]1O |  | 1.56% (inactive)

Row | SMILES | Potency | activity change, negative = inhibition
53 | C[C@H]1Cc2c(COc3ccccc3)nc3c(c2CO1)CN(C(=O)Nc1cccc(C#N)c1)CC3 |  | -2.12% [at 12.4 µM] (inactive)
54 | COC(=O)[C@@]1(Cc2ccccc2)[C@H]2c3cc(C(=O)N4CCCC4)n(Cc4ccc(C)o4)c3C[C@H]2CN1C(=O)c1ccccc1 |  | -5.54% (inactive)
55 | O=C(OCC(COC(=O)c1ccccc1)(COC(=O)c1ccccc1)COC(=O)c1ccccc1)c1ccccc1 |  | 5.41% (inactive)
56 | CC(C)C(N)C(=O)OCCOCn1cnc2c(=O)[nH]c(N)nc21 (stereo not drawn) |  | 3.96% (inactive)
57 | CN1CCN2c3ccccc3Cc3ccccc3[C@@H]2C1 | inactive | 
58 | Cc1nn(CC(=O)Nc2ccc3c(c2)OCO3)c(C)c1[N+](=O)[O-] |  | 2.88% (inactive)
59 | C=C1C(=O)C23C(O)C1CCC2[C@]12COC3(O)C(O)C1C(C)(C)CC[C@H]2O (stereo partly drawn) |  | -2.57% (inactive)
60 | C#CCOCCOCCOCCNc1nc(N2CCN(C(=O)[C@H](Cc3ccc(O)cc3)n3cc(C(N)CC(C)C)nn3)CC2)nc(N2CCN(C(=O)[C@H](CCC(=O)O)n3cc(C(N)[C@H](C)CC)nn3)CC2)n1 (stereo partly drawn) |  | -11.9% (inactive)
61 | O=C(CN1CCN(S(=O)(=O)/C=C/c2ccccc2)CC1)NC(=O)NCc1ccco1 | 22.4 µM (active) | 
62 | COCCNC(=O)Nc1ccc2nc(-c3ccco3)c(-c3ccco3)nc2c1 | 6.31 µM (active) | 
63 | C=CCCN(Cc1ccccc1)S(=O)(=O)c1ccccc1Br | inactive and 199 nM (active) | 
64 | CO[C@H]1COC(=O)[C@@H](OCc2ccccc2)/C=C\[C@H](C)[C@@H](OC)COC(=O)[C@H](OCc2ccccc2)/C=C\[C@@H]1C |  | 33.1% [at 12.4 µM] (inactive)
65 | CC1=C2[C@@H](O)[C@H]([C@@H](C)C(=O)NCCC(C)C)CC[C@@]2(C)C=CC1=O |  | -2.86% (inactive)
66 | C1CCC2OC2C1 (stereo not drawn) |  | -0.558% (inactive)
67 | CC(=O)CC(C)C |  | -0.561% (inactive)
68 | COC(=O)CC1c2ccccc2C(Cc2ccc(OC)cc2)=C(C)N1C(=O)OC (stereo not drawn) |  | -8.37% [at 12.4 µM] (inactive)
69 | CCCCCCCC[C@@H](O)/C=C/C=C/C=C\[C@@H](O)CCCC(=O)O |  | -7.47% (inactive)
70 | O=c1c(O)c(Br)ccc2c(Br)c(O)c(O)c(O)c12 | 1.12 µM (active) | 
71 | CC(=O)OCC1OC(C#CCCCc2ccccc2)C=CC1OC(C)=O (stereo not drawn) |  | 10.7% [at 12.4 µM] (inactive) and -3.91% [at 12.4 µM] (inactive)
72 | O=C1N[C@@H](c2ccccc2)COC(=O)[C@H](Cc2ccc(F)cc2)C/C=C\C[C@@H]1CC(=O)N(CCO)Cc1ccccc1 |  | 27.2% (inactive)
73 | C=CCCN(C(Cc1ccccc1)C(=O)OC)S(=O)(=O)c1cc(Br)ccc1Br (stereo not drawn) |  | -1.9% (inactive)
74 | COC(=O)C1=C(C(=O)OC)[C@@H]2N(C)c3ccccc3[C@@]23C[C@@H](C(=O)OC)N(S(=O)(=O)c2cccs2)C3=N1 |  | -14.4% [at 12.4 µM] (inactive)
75 | O=C(NCCc1ccco1)c1nn(Cc2ccccc2)c(=O)c2ccccc12 |  | -6.32% (inactive)
76 | Nc1ccc2nc3c(=O)[nH]c(=S)[nH]c3nc2c1 | 0.501 µM (active) | 
77 | CN1CCCC1CCO[C@@](C)(c1ccccc1)c1ccc(Cl)cc1 (stereo partly drawn) |  | 0.95% (inactive)
78 | CC(N)(C(=O)O)c1ccc(-c2nn[nH]n2)cc1 (stereo not drawn) |  | 7.06% (inactive)
